Data from the supplement of paper PMC6607015.
Structures can show the parent of a compound that is named as a salt.

What was measured:
Conditions in all cases: compound concentration in added solution (µM; 5 µl added to 20 µl cells): 10; 18 h
[1] = system: A431; experiment: LBPA endosome anti-LBPA integrated intensity (sum per cell), Z-score; higher = more LBPA staining
Method in brief: (§1)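 Duplicate 384-well imaging plates were prepared with 5 µl of 10 µM compound solution per well, and 3,500 HeLa MZ or A431 cells in 20 µl were added on top. Following 18 h of incubation and fixation in 4% PFA, cells received 6C4 anti-LBPA antibody, filipin, propidium iodide and CellTracker green. Four images per well at 20× were segmented in MetaXpress to yield per-cell integrated LBPA or filipin intensity, whole-cell or within LBPA endosomes. These intensities are reported as Z-scores normalised in AcuityXpress.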

[2] = system: HeLa MZ; experiment: as above
Method in brief: as §1

[3] = system: A431; experiment: whole-cell filipin (free cholesterol) integrated intensity, Z-score; higher = more cholesterol staining
Method in brief: as §1

[4] = system: HeLa MZ; experiment: as above
Method in brief: as §1

[5] = system: A431; experiment: filipin (cholesterol) integrated intensity within LBPA endosomes, Z-score; higher = more cholesterol in LBPA endosomes
Method in brief: as §1

[6] = system: HeLa MZ; experiment: as above
Method in brief: as §1

SMILES | LBPA endosome anti-LBPA integrated intensity (z-score) [1] | LBPA endosome anti-LBPA integrated intensity (z-score) [2] | whole-cell filipin (z-score) [3] | whole-cell filipin (z-score) [4] | filipin (z-score) [5] | filipin (z-score) [6]
CC(C)COCC(CN(Cc1ccccc1)c1ccccc1)N1CCCC1 (configuration not stated) [Bepridil hydrochloride] | 1.46 | 1.74 | -0.0149 | -0.717 | 2.11 | 0.331
CN(C)CCN(Cc1cccs1)c1ccccn1 [Methapyrilene hydrochloride] | -0.506 | 0.465 | -0.777 | -0.37 | -0.539 | -0.0761
C=CC1=C(C(=O)O)N2C(=O)[C@@H](NC(=O)/C(=N\OCC(=O)O)c3csc(N)n3)[C@H]2SC1 [Cefixime] | -0.497 | -0.00426 | -0.828 | -0.585 | -0.573 | -0.64
Cn1nnnc1SCC1=C(C(=O)O)N2C(=O)[C@@H](NC(=O)[C@H](O)c3ccccc3)[C@H]2SC1 [Cefamandole sodium salt] | -0.486 | -0.416 | -0.496 | 0.0398 | -0.431 | -0.551
CN(CCOc1ccc(CC2SC(=O)NC2=O)cc1)c1ccccn1 (configuration not stated) [Rosiglitazone Hydrochloride] | -0.367 | 0.286 | 0.193 | 0.897 | -0.277 | -0.0127
N[C@@H](C(=O)N[C@@H]1C(=O)N2C(C(=O)O)=C(Cl)CS[C@H]12)c1ccccc1 [Cefaclor hydrate] | -0.551 | -0.828 | -0.722 | -0.368 | -0.522 | -0.558
CC[N+](CC)(CC(=O)Nc1c(C)cccc1C)Cc1ccccc1 [Denatonium benzoate] | -0.32 | -0.985 | -0.241 | -0.0671 | -0.379 | -0.548
COc1cc(N)c(Cl)cc1C(=O)NC1CCN(CCCOc2ccc(F)cc2)CC1OC (configuration not stated) [Cisapride] | 0.467 | 0.977 | -0.114 | 0.308 | 0.0889 | 0.672
CCOC(=O)C(C)(C)Oc1ccc(Cl)cc1 [Clofibrate] | -0.34 | -0.523 | -0.116 | -0.429 | -0.352 | -0.657
CC(C)CC(=O)N[C@H](C(=O)N[C@H](C(=O)N[C@@H](CC(C)C)[C@@H](O)CC(=O)N[C@@H](C)C(=O)N[C@@H](CC(C)C)[C@@H](O)CC(=O)O)C(C)C)C(C)C [Pepstatin A] | -0.604 | -1.38 | -0.841 | -0.484 | -0.569 | -0.589
Nc1ccc(S(=O)(=O)Nc2ccccn2)cc1 [Sulfapyridine] | -0.468 | -0.131 | -0.33 | -0.348 | -0.499 | -0.602
CC(O)(P(=O)(O)O)P(=O)(O)O [Etidronic acid, disodium salt] | -0.428 | -0.376 | -0.14 | -0.368 | -0.461 | -0.4
COc1ccc(-c2ccc(=N)n(CCCC(=O)O)n2)cc1 [Gabazine bromide] | -0.561 | -0.0518 | -0.811 | -0.576 | -0.574 | -0.549
C/C=C(/C(=C/C)c1ccc(O)cc1)c1ccc(O)cc1 [Dienestrol] | -0.546 | -0.673 | -0.449 | -0.338 | -0.497 | -0.451
N#Cc1ccc(C2CCCc3cncn32)cc1 (configuration not stated) [Fadrozole hydrochloride] | -0.639 | -1.49 | -1.18 | -0.874 | -0.538 | -0.502
Nc1nc(=O)c2nc(CNc3ccc(C(=O)N[C@@H](CCC(=O)O)C(=O)O)cc3)cnc2[nH]1 [Folic acid] | -0.628 | -1.15 | -0.811 | -0.635 | -0.597 | -0.671
CC1(C)OC(=O)NC1=O [Dimethadione] | -0.345 | 0.802 | -0.303 | -0.0416 | -0.341 | -0.341
CCOC(=O)[C@H](CCc1ccccc1)N[C@@H](C)C(=O)N1Cc2ccccc2C[C@H]1C(=O)O [Quinapril HCl] | -0.508 | -0.151 | -0.267 | -0.543 | -0.453 | -0.577
Nc1nc2c(ncn2COC(CO)CO)c(=O)[nH]1 [Ganciclovir] | -0.282 | 0.382 | -0.0797 | 0.0803 | -0.332 | -0.411
C=C1C[C@H]2[C@@H]3C=C(C)C4=CC(=O)CC[C@]4(C)[C@H]3CC[C@]2(C)[C@@]1(OC(C)=O)C(C)=O [Melengestrol acetate] | 1.2 | 1.67 | 2.08 | 1.46 | 1.58 | 1.05
O=C(O)CCc1nc(-c2ccccc2)c(-c2ccccc2)o1 [Oxaprozin] | -0.435 | -0.524 | -0.0363 | 0.42 | -0.35 | -0.246
Cc1nnc(NS(=O)(=O)c2ccc(N)cc2)s1 [Sulfamethizole] | -0.497 | -0.619 | -0.626 | -0.62 | -0.469 | -0.463
CO[C@H]1/C=C/O[C@@]2(C)Oc3c(C)c(O)c4c(O)c(c5c(nc6cc(C)ccn65)c4c3C2=O)NC(=O)/C(C)=C\C=C\[C@H](C)[C@H](O)[C@@H](C)[C@@H](O)[C@@H](C)[C@H](OC(C)=O)[C@@H]1C [Rifaximin] | -0.465 | -0.154 | 0.151 | 0.344 | -0.307 | -0.143
COc1ccc(Cl)cc1C(=O)NCCc1ccc(S(=O)(=O)NC(=O)NC2CCCCC2)cc1 [Glibenclamide] | -0.686 | -1.35 | -0.573 | 0.104 | -0.559 | -0.567

SMILES | LBPA endosome anti-LBPA integrated intensity (z-score) [1] | LBPA endosome anti-LBPA integrated intensity (z-score) [2] | whole-cell filipin (z-score) [3] | whole-cell filipin (z-score) [4] | filipin (z-score) [5] | filipin (z-score) [6]
C[C@@H]1[C@H](O)[C@@H](C)/C=C/C=C/C=C/C=C/C=C/C=C/C=C/[C@H](O[C@@H]2O[C@H](C)[C@@H](O)[C@H](N)[C@@H]2O)C[C@@H]2O[C@](O)(C[C@@H](O)C[C@@H](O)[C@H](O)CC[C@@H](O)C[C@@H](O)CC(=O)O[C@H]1C)C[C@H](O)[C@H]2C(=O)O [Amphotericin B] | 0.731 | -0.696 | -0.156 | 0.222 | 0.0841 | -0.26
C[C@]12CCC(=O)C=C1C=C[C@@H]1[C@@H]2CC[C@@]2(C)[C@H]1CC[C@@]21CCC(=O)O1 [Canrenone] | -0.209 | 1.1 | 0.452 | 1.37 | -0.0815 | 0.168
COc1ccccc1O [Guaiacol] | -0.278 | 0.0632 | 0.299 | -0.2 | -0.335 | -0.255
CN1CCN(CCCN2c3ccccc3Sc3ccc(Cl)cc32)CC1 [Prochlorperazine dimaleate] | 2.82 | 1.36 | 0.00438 | -0.198 | 1.66 | 1.98
CC(NCCc1ccc(O)cc1)C(O)c1ccc(O)cc1 (configuration not stated) [Ritodrine hydrochloride] | -0.357 | 0.237 | -0.158 | -0.199 | -0.481 | -0.491
C[C@]1(Cn2ccnn2)[C@H](C(=O)O)N2C(=O)C[C@H]2S1(=O)=O [Tazobactam] | -0.572 | -0.303 | -0.35 | 0.00122 | -0.502 | -0.538
Clc1cccc(Cl)c1NC1=NCCN1 [Clonidine hydrochloride] | -0.318 | -0.0581 | -0.585 | -0.0901 | -0.436 | -0.268
CC(N)C12CC3CC(CC(C3)C1)C2 (configuration not stated) [Rimantadine Hydrochloride] | -0.677 | -0.134 | -0.496 | 0.106 | -0.59 | -0.56
COCC(=O)Nc1c(I)c(C(=O)NCC(O)CO)c(I)c(C(=O)N(C)CC(O)CO)c1I (configuration not stated) [Iopromide] | -0.665 | -1.68 | -0.559 | -0.164 | -0.527 | -0.574
CO[C@@H]1[C@@H](OC(N)=O)[C@@H](O)[C@H](Oc2ccc3c(O)c(NC(=O)c4ccc(O)c(CC=C(C)C)c4)c(=O)oc3c2C)OC1(C)C [Novobiocin sodium salt] | -0.507 | -0.477 | -0.352 | -0.602 | -0.469 | -0.462
CC(=O)N(O)CCCCCNC(=O)CCC(=O)N(O)CCCCCNC(=O)CCC(=O)N(O)CCCCCN [Deferoxamine mesylate] | -0.408 | -0.755 | 0.541 | -0.469 | -0.422 | -0.499
N=C(N)N/N=C/c1c(Cl)cccc1Cl [Guanabenz acetate] | 2.17 | 0.543 | 1.23 | -0.116 | 1.62 | 0.458
CC(C(=O)O)c1ccc2c(c1)Cc1cccnc1O2 (configuration not stated) [Pranoprofen] | -0.52 | -0.228 | -0.251 | -0.607 | -0.527 | -0.553
OCCN(CCO)c1nc(N2CCCCC2)c2nc(N(CCO)CCO)nc(N3CCCCC3)c2n1 [Dipyridamole] | 0.808 | 0.577 | -0.543 | -0.536 | -0.2 | -0.39
CCOC(=O)[C@H](CCc1ccccc1)N[C@@H](C)C(=O)N1[C@H](C(=O)O)C[C@@H]2CCC[C@@H]21 [Ramipril] | -0.401 | -1.57 | -0.0336 | -0.633 | -0.446 | -0.529
O=C(N/N=C/c1ccc([N+](=O)[O-])o1)c1ccc(O)cc1 [Nifuroxazide] | -0.723 | -1.67 | -0.848 | -0.476 | -0.646 | -0.646
COc1ccc(C(=O)c2ccccc2O)c(O)c1 [Dioxybenzone] | -0.417 | 0.711 | -0.27 | 0.232 | -0.379 | -0.234
COc1ccc2cc(CCC(C)=O)ccc2c1 [Nabumetone] | -0.302 | 0.891 | -0.304 | 0.488 | -0.495 | -0.175
CNS(=O)(=O)Cc1ccc2[nH]cc(CCN(C)C)c2c1 [Sumatriptan succinate] | -0.406 | 0.265 | -0.574 | -0.339 | -0.423 | -0.484
CC(Cc1cccc(C(F)(F)F)c1)NCCOC(=O)c1ccccc1 (configuration not stated) [Benfluorex hydrochloride] | -0.077 | -0.59 | -0.118 | 0.0685 | -0.352 | -0.573
CN(C)CCC(c1ccc(Br)cc1)c1ccccn1 (configuration not stated) [Brompheniramine maleate] | -0.686 | -0.0361 | -0.609 | -0.596 | -0.344 | 0.233
Nc1ccc(S(=O)(=O)Nc2ccc(Cl)nn2)cc1 [Sulfachloropyridazine] | -0.463 | -0.899 | -0.227 | -0.78 | -0.494 | -0.56
CN(C)CCOC(c1ccc(Cl)cc1)c1ccccn1 (configuration not stated) [Carbinoxamine maleate salt] | -0.697 | -0.856 | -0.5 | -0.502 | -0.442 | -0.169
